Measurements: PubChem BioAssay (Tox21)
Results filed as inconclusive are left out. The source made the active and inactive calls. Unless noted, the call rests on the fitted dose curve; in most records, active means well fitted curve in the direction sought with a large enough effect in the repeat runs; inconclusive means weak or mixed curves; inactive means no such curve, though single readings can be large; an effect the other way counts as inactive or inconclusive.

Assays:
[1] = qHTS assay to identify small molecule antagonists of the thyroid receptor (TR) signaling pathway - cell viability counter screen (AID 743064); further: nearly all actives have a fitted effect of over 50% in size
In short: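 GH3.TRE-Luc cells, 4 h pre-plating; cpd + T3 1 nM final; 37 °C 23.5 h; CellTiter-Fluor 30 min; fluorescence read.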

[2] = qHTS assay to identify small molecule antagonists of the thyroid receptor (TR) signaling pathway (AID 743065); further: series mostly up to about 70 µM; nearly all actives have a fitted effect of over 55% in size
In short: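 Antagonism measured as loss of luciferase signal in GH3 cells stably carrying a TRE-luciferase reporter, co-treated with compound and T3 (1 nM final) for 23.5 h at 37 C. Viability was read in the same well by CellTiter-Fluor.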

[3] = test system: thyroid hormone receptor (rat, GH3 cells); test: qHTS assay to identify small molecule agonists of the thyroid receptor (TR) signaling pathway (AID 743066; calls by dose curve)
[4] = molecular target: Estrogen receptor (Homo sapiens) (UniProt P03372); test: qHTS assay to identify small molecule antagonists of the estrogen receptor alpha (ER-alpha) signaling pathway (AID 743069; active means well fitted curve in the direction sought with a large enough effect in the signal ratio in the repeat runs, not every such curve was filed as active; the % refers to the signal ratio)
Estrogen receptor (Homo sapiens), sequence (P03372 whole entry, looked up): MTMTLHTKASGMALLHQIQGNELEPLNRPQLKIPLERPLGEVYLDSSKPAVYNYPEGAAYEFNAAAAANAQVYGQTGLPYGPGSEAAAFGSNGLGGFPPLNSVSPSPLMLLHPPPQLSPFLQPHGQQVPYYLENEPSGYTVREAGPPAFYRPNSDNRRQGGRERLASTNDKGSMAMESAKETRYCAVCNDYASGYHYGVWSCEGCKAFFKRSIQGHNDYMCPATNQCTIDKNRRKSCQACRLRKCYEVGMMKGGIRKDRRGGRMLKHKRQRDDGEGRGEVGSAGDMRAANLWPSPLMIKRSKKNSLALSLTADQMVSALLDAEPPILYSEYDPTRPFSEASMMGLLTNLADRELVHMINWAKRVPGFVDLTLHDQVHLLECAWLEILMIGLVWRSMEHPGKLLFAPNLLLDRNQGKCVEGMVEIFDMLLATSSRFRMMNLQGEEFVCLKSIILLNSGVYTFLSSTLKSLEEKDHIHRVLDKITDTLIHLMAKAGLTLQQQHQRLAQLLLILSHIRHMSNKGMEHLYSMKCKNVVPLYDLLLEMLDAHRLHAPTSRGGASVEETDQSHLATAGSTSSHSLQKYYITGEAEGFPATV
In short: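 Fluorescence intensity from a beta-lactamase FRET substrate served as the read-out. Cells: HEK293 with stably integrated ER-alpha-UAS-bla reporter. Agonist 17beta-estradiol was co-added with compounds; incubation 18 hr at 37C, substrate 2 hr at room temperature.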

[5] = qHTS assay to identify small molecule antagonists of the estrogen receptor alpha (ER-alpha) signaling pathway - cell viability counter screen (AID 743074; calls by dose curve; further: nearly all actives have a fitted effect of over 45% in size)
[6] = molecular target: Estrogen receptor (Homo sapiens) (UniProt P03372); test: qHTS assay to identify small molecule agonists of the estrogen receptor alpha (ER-alpha) signaling pathway (AID 743075; calls by dose curve)
[7] = molecular target: Estrogen receptor (Homo sapiens) (UniProt P03372); test: qHTS assay to identify small molecule agonists of the estrogen receptor alpha (ER-alpha) signaling pathway using the BG1 cell line (AID 743079); further: nearly all actives have a fitted effect of over 20% in size
[8] = qHTS assay to identify small molecule antagonists of the estrogen receptor alpha (ER-alpha) signaling pathway using the BG1 cell line - cell viability counter screen (AID 743081);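 further: compound given together with 17beta-estradiol as the ER stimulus; series mostly up to about 70 µM; nearly all actives have a fitted effect of over 45% in size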
Aromatase (Homo sapiens) = Aromatase (Homo sapiens) (UniProt P11511); test: qHTS assay to identify aromatase inhibitors (AID 743083); further: series mostly up to about 70 µM; nearly all actives have a fitted effect of over 55% in size
Aromatase (Homo sapiens), sequence (P11511 whole entry, looked up): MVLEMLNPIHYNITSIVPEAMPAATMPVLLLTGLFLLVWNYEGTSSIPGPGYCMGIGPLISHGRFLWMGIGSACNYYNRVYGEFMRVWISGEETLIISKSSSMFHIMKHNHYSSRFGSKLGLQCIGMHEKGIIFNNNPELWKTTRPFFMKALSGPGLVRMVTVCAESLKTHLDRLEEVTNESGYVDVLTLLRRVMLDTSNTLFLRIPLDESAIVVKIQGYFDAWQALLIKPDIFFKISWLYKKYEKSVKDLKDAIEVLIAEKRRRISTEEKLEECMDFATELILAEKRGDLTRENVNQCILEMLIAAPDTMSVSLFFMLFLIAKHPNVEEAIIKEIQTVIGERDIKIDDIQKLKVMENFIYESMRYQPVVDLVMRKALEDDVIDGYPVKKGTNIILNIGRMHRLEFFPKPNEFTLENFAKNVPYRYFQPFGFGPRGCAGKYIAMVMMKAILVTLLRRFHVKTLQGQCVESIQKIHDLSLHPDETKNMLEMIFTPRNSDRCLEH

[9] = qHTS assay to identify aromatase inhibitors - cell viability counter screen (AID 743084);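 further: cells stimulated with testosterone during compound exposure; nearly all actives have a fitted effect of over 55% in size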
[10] = qHTS assay to identify small molecule that activate the aryl hydrocarbon receptor (AhR) signaling pathway - cell viability counter screen (AID 743086);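 further: HepG2 liver cells carrying the AhR DRE luciferase reporter; series mostly up to about 70 µM; nearly all actives have a fitted effect of over 45% in size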
In short: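 Cytotoxicity counter screen: CellTiter-Fluor signal (30 min, 37 C) in 4000 HepG2 cells/well carrying the DRE-luciferase reporter, following 24 h compound exposure at 37 C.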

[11] = molecular target: Peroxisome proliferator-activated receptor gamma (Homo sapiens) (UniProt P37231); test: qHTS assay to identify small molecule agonists of the peroxisome proliferator-activated receptor gamma (PPARg) signaling pathway (AID 743094; active means well fitted activation curve with a large enough effect in the signal ratio in the repeat runs, not every such curve was filed as active; the % refers to the signal ratio)
Peroxisome proliferator-activated receptor gamma (Homo sapiens), sequence (P37231 whole entry, looked up): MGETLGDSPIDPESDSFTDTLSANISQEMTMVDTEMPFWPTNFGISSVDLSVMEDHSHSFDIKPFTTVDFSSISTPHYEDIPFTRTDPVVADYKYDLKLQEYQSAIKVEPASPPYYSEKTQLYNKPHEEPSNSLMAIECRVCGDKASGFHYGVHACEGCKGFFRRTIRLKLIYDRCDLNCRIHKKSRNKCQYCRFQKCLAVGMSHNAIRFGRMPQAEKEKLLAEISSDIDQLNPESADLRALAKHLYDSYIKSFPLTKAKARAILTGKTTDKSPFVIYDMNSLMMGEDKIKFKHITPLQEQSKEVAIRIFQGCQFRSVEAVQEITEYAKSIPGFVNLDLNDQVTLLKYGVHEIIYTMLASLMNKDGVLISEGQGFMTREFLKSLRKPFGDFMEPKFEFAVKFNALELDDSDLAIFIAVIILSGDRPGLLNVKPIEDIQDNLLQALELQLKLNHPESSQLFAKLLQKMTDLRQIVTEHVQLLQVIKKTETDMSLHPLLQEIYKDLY
In short: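 Fluorescence-based beta-lactamase readout in HEK293H PPARg UAS-bla cells after 17 h compound exposure (37C) and 1 h B/G FRET substrate incubation at room temperature.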

[12] = qHTS assay to identify small molecule antagonists of the peroxisome proliferator-activated receptor gamma (PPARg) signaling pathway - cell viability counter screen (AID 743194); further: nearly all actives have a fitted effect of over 55% in size
In short: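 Viability was measured as CellTiter-Glo luminescence in GeneBLAzer PPARg UAS-bla HEK293H cells. These cells had been exposed 17 h at 37 C to compounds together with rosiglitazone at 50 nM final, with the beta-lactamase readout taken in the same wells.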

[13] = qHTS assay for small molecule agonists of the antioxidant response element (ARE) signaling pathway (AID 743202; active means well fitted activation curve with a large enough effect in the signal ratio in the repeat runs, not every such curve was filed as active; the % refers to the signal ratio)
In short: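 Beta-lactamase reporter activity, read as fluorescence intensity, reflects ARE/Nrf2 pathway induction in HepG2 cells after 16 h compound exposure at 37 C; substrate loading was 2 h at room temperature.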

[14] = qHTS assay for small molecule agonists of the antioxidant response element (ARE) signaling pathway - cell viability counter screen (AID 743203; calls by dose curve; further: nearly all actives have a fitted effect of over 55% in size)
In short: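 Parallel cytotoxicity read-out for the ARE-bla screen: HepG2 reporter cells, 16 hrs with compounds, then CellTiter-Glo luminescence.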

[15] = qHTS assay for small molecule activators of the heat shock response signaling pathway - cell viability counter screen (AID 743209); further: nearly all actives have a fitted effect of over 50% in size
In short: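 To flag cytotoxic compounds, HSE-bla HeLa cells plated at 1500 cells/well were dosed for 5 h at 37 C, followed by the reporter FRET read and then CellTiter-Glo, with luminescence recorded 30 min after reagent addition.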

[16] = qHTS assay for small molecule activators of the heat shock response signaling pathway (AID 743210; active means well fitted activation curve with a large enough effect in the signal ratio in the repeat runs, with a control signal flat, not every such curve was filed as active; the % refers to the signal ratio;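 further: HeLa cells with beta-lactamase reporter driven by heat shock elements; series mostly up to about 63 µM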)
In short: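 Fluorescence from a cleaved B/G FRET substrate (2.5 h, room temp) reports HSE-driven beta-lactamase in HeLa cells treated 5 h at 37 C with DMSO-dissolved compounds.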

[17] = molecular target: Aryl hydrocarbon receptor (Homo sapiens) (UniProt P35869); test: qHTS assay to identify small molecule that activate the aryl hydrocarbon receptor (AhR) signaling pathway (AID 743085);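 further: HG2L7.5c1 human HepG2 liver cells with stably integrated DRE-driven firefly reporter; series mostly up to about 70 µM; nearly all actives have a fitted effect of over 15% in size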
Aryl hydrocarbon receptor (Homo sapiens), sequence (P35869 whole entry, looked up): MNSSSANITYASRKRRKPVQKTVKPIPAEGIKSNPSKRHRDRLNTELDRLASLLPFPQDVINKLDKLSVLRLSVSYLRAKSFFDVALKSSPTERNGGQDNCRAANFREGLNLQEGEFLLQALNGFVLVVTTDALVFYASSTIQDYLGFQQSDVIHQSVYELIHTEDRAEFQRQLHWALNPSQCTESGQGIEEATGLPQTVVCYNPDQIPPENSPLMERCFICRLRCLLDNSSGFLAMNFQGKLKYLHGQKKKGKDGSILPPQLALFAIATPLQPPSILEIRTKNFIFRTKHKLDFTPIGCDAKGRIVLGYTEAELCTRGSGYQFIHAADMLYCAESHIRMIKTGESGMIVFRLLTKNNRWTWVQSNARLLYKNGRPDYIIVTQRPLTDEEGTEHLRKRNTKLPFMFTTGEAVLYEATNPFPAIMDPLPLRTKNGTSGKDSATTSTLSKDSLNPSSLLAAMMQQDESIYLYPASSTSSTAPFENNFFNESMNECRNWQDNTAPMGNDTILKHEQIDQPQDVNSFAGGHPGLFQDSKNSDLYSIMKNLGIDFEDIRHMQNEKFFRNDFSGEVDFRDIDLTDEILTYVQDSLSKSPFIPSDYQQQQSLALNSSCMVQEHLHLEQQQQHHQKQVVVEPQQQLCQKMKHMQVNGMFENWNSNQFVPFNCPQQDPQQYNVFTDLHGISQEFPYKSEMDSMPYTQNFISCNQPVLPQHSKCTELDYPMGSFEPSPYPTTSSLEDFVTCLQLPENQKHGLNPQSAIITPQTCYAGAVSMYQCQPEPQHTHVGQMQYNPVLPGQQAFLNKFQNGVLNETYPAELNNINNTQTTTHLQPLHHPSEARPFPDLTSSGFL
In short: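 Luminescence read-out: ONE-Glo reagent, 30 min at room temperature, in HG2L7.5c1 HepG2 reporter cells treated 24 h at 37C. Viability was measured beforehand by CellTiter-Fluor fluorescence after 30 min at 37C.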

[18] = molecular target: Peroxisome proliferator-activated receptor gamma (Homo sapiens) (UniProt P37231); test: qHTS assay to identify small molecule antagonists of the peroxisome proliferator-activated receptor gamma (PPARg) signaling pathway (AID 743191; calls by dose curve; further: series mostly up to about 63 µM; nearly all actives have a fitted effect of over 30% in size)
In short: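 Beta-lactamase reporter under UAS control in HEK293H PPARg-bla cells; compound treatment 17 h at 37C. Read-out: fluorescence intensity after 1 h room-temperature incubation with LiveBLAzer B/G FRET substrate.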

[19] = qHTS assay to identify small molecule antagonists of the estrogen receptor alpha (ER-alpha) signaling pathway using the BG1 cell line (AID 743080; calls by dose curve;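 further: BG1 cells stimulated with 17beta-estradiol alongside compound; series mostly up to about 70 µM; nearly all actives have a fitted effect of over 25% in size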)
In short: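 Endogenous full-length ER-alpha in BG1-Luc-4E2 cells drives a stably integrated 4×ERE luciferase gene; compounds were tested against 17beta-estradiol over 21.5 h, with luminescence and multiplexed viability fluorescence recorded.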

Measured: Potency

CC(C)c1ccc2cc(C(C)C)ccc2c1
not listed: [17] | [18] | [19]
inactive: all other assays above

COc1cc(NS(=O)(=O)c2ccc(N)cc2)nc(OC)n1
not listed: [13] | [15] | [19]
inactive: all other assays above

CC(=O)Nc1cccc(C)c1
not listed: [8] | [16] | [18]
inactive: all other assays above

CCOC(=O)/C=C/c1ccccc1
not listed: [5] | [10] | [13] | [15] | [16]
inactive: all other assays above

Cc1ccc2c(c1)OCC(=O)CO2
not listed: [7]
inactive: all other assays above

O=S(=O)(O)c1ccc2cc(O)c(S(=O)(=O)O)cc2c1
not listed: [5] | [15]
inactive: all other assays above

OCCC(F)(F)C(F)(F)C(F)(F)C(F)(F)C(F)(F)C(F)(F)C(F)(F)C(F)(F)F
not listed: [4] | [11] | [18]
inactive: all other assays above

O=C(/N=N/C(=O)OCc1ccccc1)OCc1ccccc1
not listed: [5] | [7] | [10] | [16] | [17] | [18] | [19]
inactive: all other assays above

N#Cc1ccc(C(=O)O)cc1
not listed: [4] | [6] | [7] | [10] | [18] | [19]
inactive: all other assays above

CCOCCOCCOCC
not listed: [4] | [6] | [7] | [10] | [19]
inactive: all other assays above

COC(=O)CCc1ccc(OCC(O)CNC(C)C)cc1 (configuration not stated)
not listed: [4] | [6] | [7] | [19]
inactive: all other assays above

CCCCCCCCCCl
not listed: [4] | [6] | [7] | [14] | [19]
inactive: all other assays above

CC(C)NCC(O)COc1cccc2[nH]ccc12 (configuration not stated)
not listed: [4] | [6] | [7] | [13] | [15] | [17] | [18] | [19]
inactive: all other assays above

CCCC/C=C\CCCCCCCCCC=O
not listed: [4] | [6] | [7] | [13] | [14] | [18] | [19]
inactive: all other assays above

CCCCCOC(=O)CCC
not listed: [4] | [6] | [7] | [13] | [19]
inactive: all other assays above

CC(C)(C)c1cc(CCC(=O)NN)cc(C(C)(C)C)c1O
not listed: [4] | [6] | [7] | [13] | [18] | [19]
inactive: all other assays above
